Sm TGR inh = blocks Schistosoma mansoni thioredoxin glutathione reductase | Q962Y6 | purified TGR, DTNB reduction, TNB absorbance 405 nm | Potency, µM (highest dose often 114 µM), inactives show at the highest dose activity change, negative = inhibition, actives largely listed as inhibitors | actives 3% (n = 360,000); further: potency means the concentration at half of the fitted maximal effect; on the % scale 0 is the no-effect control and ±100 the full control effect; nearly all actives have a fitted effect of over 60% in size
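TGR 20 nM + NADPH 100 uM (dispensed conc.), cpd preinc 15 min RT; start with NADPH (500 uM addition) then DTNB (15 mM addition). Kinetic TNB absorbance, 405 nm filter. Four-parameter Hill fit across titration.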
Cycloheximide cs = affects cycloheximide protein synthesis inhibition readout, counter-screen | cell reporter, cycloheximide protein synthesis inhibition counterscreen | max response, % | actives 12% (n = 300,000); in the data active means max response mostly above about 13%, no sharp cut-off; inactive means mostly below about 14%; further: read at 38.3 µM for the half of the compounds with a filed dose; 0% is about no effect
NS1 function inh = influenza NS1 inhibition; Potency, µM (highest dose often 46.1 µM), without a hit: at the highest dose activity, positive = more growth; AID 2326; actives 0.4% (n = 270,000); calls by dose curve; further: potency means the concentration at half of the fitted maximal effect; actives are rising curves; nearly all actives have a fitted effect of over 50% in size
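Read-out: OD600 growth recovery of NS1-expressing budding yeast. Cells grown overnight at 30C in -URA glucose medium, washed, resuspended and diluted 1:100 in 2% galactose assay medium, pH 6.0. Same strain lacking NS1 served as positive control.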
Pf growth 96h = P. falciparum growth inhibition at 96 hour, primary screen for plastid delayed-death inhibitors; P. falciparum luciferase reporter growth, 96 h; actives 6.9% (n = 320,000); Potency, µM (highest dose often 28.7 µM), for inactives: at the top dose activity change, negative = inhibition, most hits filed as inhibitors; further: potency means the concentration at half of the fitted maximal effect; on the % scale 0 is the no-effect control and ±100 the full control effect
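Two-generation exposure (96 h) targets delayed-death phenotype. Reporter parasites carrying integrated firefly luciferase, in red cells at 2% hematocrit and 0.05% parasitemia final, kept at 37 C, 5% CO2; luminescence loss indicates inhibition.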
Shiga inhibitor = blocks Shiga toxin action in Vero cells; Vero cells, Shiga toxin protein synthesis inhibition reporter; AID 2315; inhibition, % at 38.7 µM; actives 9.2% (n = 290,000); in the data active means inhibition mostly above about 28%, no sharp cut-off; inactive means mostly below about 43%; further: 0% is about no effect
Pf growth 48h = P. falciparum growth inhibition at 48 hours (one generation). P. falciparum luciferase growth in erythrocytes, 48 h. Potency, µM (titrated, usually from 28.7 µM), for inactives: at the top dose activity change, negative = inhibition, most hits filed as inhibitors. actives 5.9% (n = 310,000). AID 504832; further: potency means the concentration at half of the fitted maximal effect; on the % scale 0 is the no-effect control and ±100 the full control effect
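Firefly luciferase activity from engineered P. falciparum reports growth; inhibitors lower the luminescent signal. Cultures contained 2% hematocrit erythrocytes at 0.1% final parasitemia.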
Starred values were filed as active, the others as inactive; i = inactive; ? = inconclusive; nt = no result shown; ! = not confirmed by another sample; [ ] = remark or other dose. Most compounds without a hit are left out; they make up all but 21% or so of the library. Unless noted, the call rests on the fitted dose curve; in most records, active means well fitted curve in the direction sought with a large enough effect; inconclusive means small, poorly fitted or top-dose-only effect, or another doubt; inactive means no such curve, though single readings can be large; an effect the other way counts as inactive or inconclusive.

SMILES	Sm TGR inh	Cycloheximide cs	NS1 function inh	Pf growth 96h	Shiga inhibitor	Pf growth 48h
Cc1cc(NC(=O)c2ccco2)sc1C	-23.5%	nt	nt	308.3%	nt	264.6%
COc1cc2c(cc1NC(=O)COC(=O)C1CC(=O)N(Cc3ccco3)C1)oc1ccccc12 (stereo unspecified)	-30.5%	22.6*	-3.8%	21.5%	63.1	49.3%
CCOc1ccccc1N1CCN(C(=O)NC2CCCCC2)CC1	-2.1%	2.3	-0.7%	1.65µM*	3.2	-7.4%
COc1ccc(/C=C/C(=O)NC(=S)N2CCOCC2)cc1	-5.8%	39.4*	0.0%	0.0%	73.1*	52.4%
CCc1ccc(-n2c(=O)c3sc4ccccc4c3n(CC(=O)N(CC)Cc3ccccc3)c2=O)cc1	5.6%	nt	nt	nt	nt	nt
CC1(C)CC(=O)C(C(=O)/C=C/c2ccco2)C(=O)C1	?	-2.3	12.5%	0.0%	-12.6	-0.2%
O=C(Nc1ccc(Cl)cc1N1CCOCC1)C1CCCO1 (stereo unspecified)	1.7%	-3.1	-2.9%	42.5%	-7.0	27.6%
O=C(Nc1ccc(NC(=O)C2CC2)nc1)c1ccco1	0.0%	24.0*	-12.3%	nt	59.7*	105.0%
Cc1cc([N+](=O)[O-])ccc1NC(=O)c1cc2ccccc2o1	5.7%	30.1*	3.1%	8.7%	167.9*	106.8%
Cc1nn2c(NCc3ccccn3)cc(C(C)C)nc2c1-c1ccccc1	-4.4%	1.0	-80.8%	1.65µM*	-4.9	1.65µM*
COc1ccc(OC)c(C(=O)N2CCC(C(=O)c3ccc(F)cc3)CC2)c1	-12.6%	-3.3	-1.6%	9.28µM*	-6.2	-15.6%
O=C(CCNC(=O)N1CC(=O)Nc2ccccc21)Nc1ccc(Br)cc1F	5.0%	-1.6	0.1%	-2.8%	9.8	-9.0%
COc1cc(NC(=S)Nc2cccc(C)n2)cc(OC)c1OC	9.8%	0.6	0.2%	27.3%	-19.5	-20.2%
COc1ccc(C(=O)N/C(=C\c2ccc3c(c2)OCO3)C(=O)NCCc2nc3ccccc3[nH]2)cc1	-1.8%	-1.8	-2.6%	25.1%	-3.3	-8.9%
Cc1c(NC2=C(Cl)C(=O)N(c3ccccc3Cl)C2=O)c(=O)n(-c2ccccc2)n1C	39.8µM*	5.5	5.0%	-24.6%	27.3	-6.6%
COc1ccc(C2CC(=O)N(Cc3cccc(C)c3)c3c2c(C)nn3-c2nc(C)cc(C)n2)c(OC)c1 (stereo unspecified)	10.0%	nt	nt	nt	nt	nt
O=C(Nc1cc(S(=O)(=O)N2CCOCC2)ccc1N1CCCC1)C1COc2ccccc2O1 (stereo unspecified)	0.6%	-2.1	?	?	16.6	-26.6%
CC(=O)Nc1ccc(N2S(=O)(=O)c3ccccc3S2(=O)=O)cc1	-7.5%	-1.9	-6.4%	11.7µM*	-11.1	-16.0%
NS(=O)(=O)c1ccc(-c2ccc(/C=C3\SC(=S)N(C4CCS(=O)(=O)C4)C3=O)o2)cc1 (stereo unspecified)	1.0%	-1.0	-2.6%	?	-12.5	?
CC(C)NC(=O)C(Cc1ccccc1)N1C(=O)c2ccccc2C1=O (stereo unspecified)	-3.6%	-1.2	9.5%	42.4%	-2.9	-10.6%
CCCCCCOC(=O)/C=C/c1c(C)[nH]c(=O)[nH]c1=O	-2.0%	-3.1	-0.4%	65.7%	9.1	9.28µM*
CCOC(=O)N1CCN(C(=O)c2ccccc2NC(=O)c2ccc(C(C)(C)C)cc2)CC1	2.2%	-2.0	-8.9%	?	-3.4	10.4µM*
Cc1ccc(CNC(=O)CCCCn2c(=O)c3ccccc3n(Cc3c(C)cc(C)cc3C)c2=O)cc1	6.3%	nt	nt	nt	nt	nt
O=C(O)C(C(=O)/C=C/c1ccco1)=C1SCCS1	0.0%	26.7*	10.6%	59.3%	73.6*	68.0%
COc1ccc(N/C=C2/CCCCC2=O)cc1	39.8µM*	77.9*	?	?	129.1*	47.4%
SMILES	Sm TGR inh	Cycloheximide cs	NS1 function inh	Pf growth 96h	Shiga inhibitor	Pf growth 48h
O=C1O[C@H](CN2CCOCC2)CN1/N=C\c1ccc([N+](=O)[O-])o1	nt	nt	nt	?	nt	-17.2%[12.8 µM]
COc1cc2nc(NCCc3ccc(Cl)cc3)n3nc(-c4ccccc4)nc3c2cc1OC	0.7%	nt	nt	nt	nt	nt
O=C(/C=C/c1ccccc1)NC1CCS(=O)(=O)C1 (stereo unspecified)	-8.3%	7.3	12.1%	0.0%	-2.8	2.5%
Cc1ccc(-n2ncc(C(=O)NCC3CCN(C4CCCC4)C3)c2C2CCN(C(=O)OC(C)(C)C)CC2)cc1C (stereo unspecified)	?	17.7	3.2%	2.33µM*	-4.0	13.1µM*
Cc1cc(O)c(-c2cc(C(=O)Nc3ccc(S(=O)(=O)N4CCOCC4)cc3)[nH]n2)cc1C	3.3%	-2.2	-35.8%	i	1.8	1.85µM*
Cc1noc(NS(=O)(=O)c2ccc(N/C=C\C(=O)c3ccccc3)cc2)c1C	-4.7%	45.7*	nt	?	118.4*	31.6%
CC1CCN(S(=O)(=O)c2ccc3c(c2)N(CC(=O)Nc2ccc(F)c(Cl)c2)C(=O)CO3)CC1	-2.0%	nt	nt	nt	nt	nt
COc1ccc(C(=O)NCCc2c[nH]c3ccccc23)cc1[N+](=O)[O-]	-2.9%	7.4*	-3.0%	13.1µM*	3.1	0.0%
COc1cccc(C(=O)/C=C/Nc2ccc(S(=O)(=O)Nc3nc(C)cc(C)n3)cc2)c1	7.0%	9.9	-12.3%	2.08µM*	-4.0	-1.6%
CCN(c1ccccc1)S(=O)(=O)c1ccc(C(=O)N(CCCN(C)C)c2nc3c(C)cccc3s2)cc1	-20.3%	-1.8	4.0%	9.28µM*	-1.8	14.7µM*
O=c1[nH]n(CC2COC3(CCCCC3)O2)c(=O)c2ccccc12 (stereo unspecified)	-0.7%	32.7*	-5.6%	8.28µM*	43.4*	57.6%
Cc1ccc(NC(=O)NCCCN2CCOCC2)cc1	11.2%	-2.1	4.1%	7.3%	16.1	-6.0%
C=CCn1cc(C(=O)NCCN(CC)CC)c(=O)c2cc(S(=O)(=O)N3CCCCCC3)ccc21	5.4%	-0.9	-4.4%	8.28µM*	-10.1	10.4µM*
c1ccc2c(-c3nc(-c4ccncc4)no3)cccc2c1	1.8%	21.3*	-22.3%	32.2%	63.3*	?
N#CC1CC(c2ccccc2)=NN1c1ccccc1[N+](=O)[O-] (stereo unspecified)	-10.2%	48.4*	nt	0.1%	113.3*	87.5%
CNc1sc(C(=O)c2cccs2)c(N)c1-c1nc2ccccc2s1	2.4%	39.9*	0.1%	-13.8%	176.1*	-19.4%
CC1N=C2c3ccccc3N=C(SCC(=O)NCCc3ccc(Cl)cc3)N2C1=O (stereo unspecified)	2.0%	nt	nt	nt	nt	nt
CC(C)(C)OC(=O)NCCC(=O)N/N=C/c1ccc2ncccc2c1	-0.1%	-1.1	-5.6%	-12.1%	24.8	-16.8%
O=C(NCCN1CCOCC1)C1CCN(S(=O)(=O)N2CCCC2)CC1	-3.9%	-3.4	nt	10.3%	19.4	10.6%
COc1ccc(C(=O)Nc2cc(OC)c(Cl)cc2OC)cc1	7.0%	13.8	nt	5.22µM*	22.0	10.4%
O=[N+]([O-])c1ccc(NC(=S)NCCc2ccccc2)cc1	-29.7%	28.2*	-34.8%	-1.5%	63.7*	?
CCC1=C(c2ccc(C)cc2)S(=O)(=O)N=C1N1CCC(C(=O)Nc2ccccc2C(=O)OC)CC1	0.0%	nt	nt	nt	nt	nt

Screens from PubChem.
